Measurements reported in PubChem BioAssay AID1159580 (chemical genetic matrix, 2015).
Out of some 5,500 compounds screened, about 2,000 (36%) were called active. Not shown: some 18% with an inconclusive outcome. Rule as the data show it: active = normalized growth mostly below about 0.91 (no sharp cut-off); inconclusive = no clear call, values can overlap the other calls; inactive = mostly above about 0.92. The list shows a part of the results.

Test: chemical genetic growth profiling, strain panel (AID 1159580);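 also: tested at 20 µM; growth read once vehicle control cultures reached saturation at 30 °C; 1 = growth at the plate median or of vehicle wells; lower values mean less growth of the strain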
Settings: growth OD

Measured: normalized growth

C1CCN(CCC2CCCCN2)CC1 (stereo not drawn)
inactive: S. cerevisiae deletion strains, locus YAL013W, strain DEP1, stronger effect = lower value 0.999 | S. cerevisiae deletion strains, locus YBR229C, strain ROT2, stronger effect = lower value 1.01 | S. cerevisiae deletion strains, locus YDL101C, strain DUN1, stronger effect = lower value 0.995 | S. cerevisiae deletion strains, locus YDL134C, strain PPH21, stronger effect = lower value 1 | S. cerevisiae deletion strains, locus YDR150W, strain NUM1, stronger effect = lower value 0.936 | S. cerevisiae deletion strains, locus YEL061C, strain CIN8, stronger effect = lower value 1.02 | S. cerevisiae deletion strains, locus YGR078C, strain PAC10, stronger effect = lower value 1 | S. cerevisiae deletion strains, locus YHR030C, strain SLT2, stronger effect = lower value 1.08 | S. cerevisiae deletion strains, locus YHR087W, strain rtc3, stronger effect = lower value 1 | S. cerevisiae deletion strains, locus YJR043C, strain POL32, stronger effect = lower value 1 | S. cerevisiae deletion strains, locus YJR075W, strain HOC1, stronger effect = lower value 0.998 | S. cerevisiae deletion strains, locus YKL190W, strain CNB1, stronger effect = lower value 0.998 | S. cerevisiae deletion strains, locus YLR039C, strain RIC1, stronger effect = lower value 1.01 | S. cerevisiae deletion strains, locus YLR058C, strain SHM2 (second series), stronger effect = lower value 1.01 | S. cerevisiae deletion strains, locus YLR085C, strain ARP6, stronger effect = lower value 1.01 | S. cerevisiae deletion strains, locus YLR262C, strain YPT6, stronger effect = lower value 1 | S. cerevisiae deletion strains, locus YML094W, strain GIM5, stronger effect = lower value 1.01 | S. cerevisiae deletion strains, locus YMR219W, strain ESC1, stronger effect = lower value 1 | S. cerevisiae deletion strains, locus YMR263W, strain SAP30, stronger effect = lower value 1.01 | S. cerevisiae deletion strains, locus YNL153C, strain GIM3, stronger effect = lower value 1 | S. cerevisiae deletion strains, locus YNL298W, strain CLA4 (second series), stronger effect = lower value 0.981 | S. cerevisiae deletion strains, locus YNL322C, strain KRE1, stronger effect = lower value 0.995 | S. cerevisiae deletion strains, locus YNR030W, strain Alg12, stronger effect = lower value 0.996 | S. cerevisiae deletion strains, locus YOL006C, strain TOP1, stronger effect = lower value 0.964 | S. cerevisiae deletion strains, locus YPL055C, strain LGE1, stronger effect = lower value 0.967 | S. cerevisiae deletion strains, locus YPL241C, strain CIN2, stronger effect = lower value 0.993 | S. cerevisiae deletion strains, locus YPR135W, strain CTF4, stronger effect = lower value 1.08 | S. cerevisiae strains, strain wild type, stronger effect = lower value 0.996
